Among the data in PubChem BioAssay (NCI) are growth values, retold here.

The structures appear in SMILES notation. Compounds without any hit were thinned out: in the full panel of roughly 83,000, 20% have a hit.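 Testing used 96-well plates and a 48-hour single-concentration exposure. Example: -40 means 40% of the starting cells died.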 Unmarked numbers belong to inactive results. Activity calls are given as the source filed them. Rule for the calls: active = growth percent below 10; inactive = the rest.

The test system of the test is MDA-MB-468 breast. Description: NCI-60 one-dose screen, 48 h (100 = growth as untreated, 0 = no growth, -100 = all killed). The conditions noted are these: 10 µM unless noted.
With `CCCCCCCC/C=C/CCCCCCCC1=NC(C)(C)CN1C(C)(C)CO`, the growth was -91.5% (active). On to `CCOC(=O)C1=C(N)Oc2c(sc3c(C)cccc23)C1c1ccc(OC)cc1` (stereo not given), for which the growth is 0.934% (active). To `c1ccc(Oc2c3ccccc3nc3ccccc23)cc1` belongs -4.55% (active). The value for `COc1ccc(C2c3sc4c(C)cccc4c3Oc3nc(CC(=O)Nc4ccccc4)[nH]c(=O)c32)cc1` (stereo not given) was 18.6%; that for `CCOC(=O)c1c(NC(=O)c2ccccc2)sc2c3c(ccc12)OCN(C)C3` was -73.7% (active); that for `CCCCc1ccc(C(O)(CCN2CC3CCC(CC3)C2)c2ccccc2)cc1` (stereo not given) was 97.4%. The value for `COc1ccc(Cn2c(Br)c3c(c2-c2cc(OC)c(OC)c(OC)c2)CCc2sc(NC(C)=O)nc2-3)cc1` was 22.8%; that for `CCOc1ccc(NC(=O)CSc2oc(-c3ccccc3)nc2S(=O)(=O)c2ccc(C)cc2)cc1` was 53%; that for `CC(=O)OCC(=O)[C@@]1(O)CC[C@H]2[C@@H]3CC(=C(Br)Br)C4=CC(=O)CC[C@]4(C)[C@H]3C(=O)C[C@@]21C` was 79.1%.

As to `COC(=O)c1ccc(NC2=C(Cl)C(=O)C(C)=C(C)C2=O)cc1`, the growth is -45.9% (active). The value for `C#Cc1ccc(NC(=O)c2ccc(/C=C/C(=O)c3nccn3C)cc2)c(F)c1` was 32.3%; that for `Cc1ccc2cnc(N)c(C#Cc3cc(C(=O)Nc4ccc(CN5CCN(C)CC5)c(C(F)(F)F)c4)cnc3C)c2c1` was 15.5%; that for `Cn1cc(-c2nc(-c3c[nH]c4ccncc34)cs2)c2ccccc21` was -12.2% (active). The value for `CN(C)CCn1c(=O)c2c3cc4c(cc3n(CCN(C)C)c2c2ccc(Cl)cc21)OCO4` was 41%; that for `Cc1c(N2CCCCC2)[nH]c2ccccc12` was 121%. For `COc1ccc(CCO)cc1`, the growth was 101%. Turning to `COc1cc2c(cc1OC)C(CC1(O)CCCCC1)N(S(=O)(=O)c1ccc(C)cc1)CC2` (stereo not given), the growth is 44.4% [100 µM].

Take `CCc1nnc(CNc2ccc(Cl)cc2)o1`: the growth was 114%. To `NC(=O)c1c(NC(=O)c2ccc(C(F)(F)F)cc2)sc2c1CCC(=O)C2` belongs -30.7% (active); to `C=CCn1c(SCC(=O)Nc2ccc(C(=O)/C=C/c3ccc(Br)cc3)cc2)nnc1-c1c[nH]c2ccccc12`, 85.8%. To `O=[N+]([O-])c1cccc(-c2nc3sccn3c2-c2ccnc(NCCCNS(=O)(=O)c3ccc(Br)cc3)n2)c1` belongs 29.2%; to `Cn1cc(-c2csc(-c3cn(C)c4ccccc34)n2)c2cnccc21`, -27.1% (active); to `CCC1=C[C@]2(C3CC(=O)N(c4ccccc4)C3=O)CC(C(C)(C)C)C[C@@H]2[C@@H]2C(=O)N(c3ccccc3)C(=O)[C@H]12` (stereo not given in full), 90.2%. Turning to `O=[N+]([O-])c1ccc2c(c1)Cc1cc(I)ccc1-2`, the growth is 105%. To `CCN(CC)c1cc(C)c(Cc2c(OC)ccc3ccccc23)cc1C` belongs 99.6%; to `CC(C)[O-].CC(C)[O-].CN(CCN(C)Cc1cc(F)cc(F)c1[O-])Cc1cc(F)cc(F)c1[O-].[Ti+4]`, -36.8% (active); to `CC(=O)O[C@H]1CC[C@@]2(C)[C@@H](CC[C@@H]3[C@@H]2CC[C@]2(C)C=C(C=O)C[C@@H]32)C1`, 111%. As to `COc1ccc(C(=O)O)cc1.[Ag]`, the growth is 93.9%. The value for `COc1ncc(-c2ccc3nccc(C#CCN4CCN(S(C)(=O)=O)CC4)c3c2)cc1NS(=O)(=O)c1ccc(F)cc1F` was -67% (active). The value for `CCN(CC)CC(O)CNc1ccnc2cc(Cl)c(Cl)cc12` (stereo not given) was 83.5%. To `CCc1ccc(Oc2c(-c3ccc(OCCc4cccc(C(F)(F)F)c4)cc3O)n[nH]c2C(F)(F)F)cc1` belongs 22.5%. On to `CCCC/C(=N\N=C(N)N)c1ccc(F)cc1`, for which the growth was -12.3% (active). The value for `Cc1ccnc(Nc2nc3ccccc3[nH]2)n1` was 119%. Regarding `C1Cc2onc(-c3noc4c3CCC4)c2C1`, the growth is 110%.

For the compound `COc1ccc(C(=O)n2cc(C=O)c3ccccc32)cc1`, the growth was 105%.

Take `Cc1cc(C(N)=O)cc(C)c1C(=O)OCCCl`: the growth is 115%. To `COc1cc(OC)c(/C=C/c2cc[n+](C)c3ccccc23)c(OC)c1` belongs -20.6% (active). The value for `C[C@@H]1C(=O)N(C[C@H](Cc2ccccc2)N(Cc2ccccc2)Cc2ccccc2)[C@]1(Cc1ccccc1)C(=O)OC(C)(C)C` was 10.7%. As to `Nc1c(Br)cc(O)c2c1C(=O)c1ccccc1C2=O`, the growth is -9.43% (active). For the compound `COc1ccc2c3c(c(OCCCN(C)C)nc2c1)-c1ccc(Cl)cc1C3=O`, the growth was 43.5%.
